Screens deposited in PubChem by National Center for Advancing Translational Sciences (NCATS).
Compounds with a hit are over-represented: about 0.8% of the library has one in this group of screens.
TRHR PAM – allosteric enhancers of human TRH receptor; P34981; TRHR cells, fluo-8 calcium fluorescence, EC20 TRH enhancement; enhancement, % at 2 µM; 360,000 tested, 0.66% active; in the data active = enhancement above about 30%; also: 0% is about no effect
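Enhancer read-out: after compound pinning and an initial kinetic agonist-mode read, an EC20 of TRH (10 nM final) was injected and fluo-8 calcium signal (Ex 480/Em 530) followed at 1 s/cycle for 100 cycles in TRHR-expressing cells.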
GRP78 ERSR act – inducers of ER stress response in human glioma cells; Potency, µM, inactives show top-dose activation, most hits filed as activators; 420,000 tested, 0.02% active; U87-MG GRP78 promoter luciferase reporter, 16 h; AID 602332; active = well fitted activation curve with a large enough effect; also: potency is read from the fitted curve at half-maximal effect; series mostly up to about 76 µM; % of control where 0% means no effect; nearly all actives have a fitted effect of over 35% in size
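Stably transfected U87-MG human glioma cells carrying a GRP78-based luminescent sensor were seeded at 1000 cells/well, pin-dosed with compounds and incubated 16 h. Luciferase reagent was then added, and end-point luminescence was read after 10 min at room temperature.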
TRPML1 blocker – blocks the human TRPML1 channel; AID 624415; TRPML1-inducible cells, Ca2+ dye fluorescence, FDSS; active compounds read low; inhibition of EC80 agonist-evoked calcium signal; 390,000 tested, 0.02% active; activity change, negative = inhibition, % (concentration not given with the values); in the data active = activity change below about -50%;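 also: stimulus is agonist 54-4 at its EC80 concentration; % is scaled to controls: 0 for no effect and ±100 for the full control effect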
Target sequence (Q9GZU1 whole entry, looked up): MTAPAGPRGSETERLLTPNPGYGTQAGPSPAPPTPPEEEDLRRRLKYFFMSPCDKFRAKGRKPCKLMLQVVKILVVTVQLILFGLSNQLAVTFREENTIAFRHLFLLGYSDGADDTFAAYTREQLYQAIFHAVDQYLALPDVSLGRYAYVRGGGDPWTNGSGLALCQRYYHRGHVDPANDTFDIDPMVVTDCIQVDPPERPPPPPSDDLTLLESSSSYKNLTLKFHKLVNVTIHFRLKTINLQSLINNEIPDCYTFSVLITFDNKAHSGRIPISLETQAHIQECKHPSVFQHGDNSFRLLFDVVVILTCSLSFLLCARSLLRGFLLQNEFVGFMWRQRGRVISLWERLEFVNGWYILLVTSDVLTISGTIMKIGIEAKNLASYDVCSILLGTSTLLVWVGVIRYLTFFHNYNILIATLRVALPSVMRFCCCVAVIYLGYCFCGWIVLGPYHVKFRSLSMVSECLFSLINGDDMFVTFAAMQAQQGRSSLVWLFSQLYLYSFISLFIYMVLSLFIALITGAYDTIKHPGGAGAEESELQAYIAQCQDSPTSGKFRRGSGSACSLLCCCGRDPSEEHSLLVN
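Tet-induced TRPML1-DL cells loaded with Ca8 no-wash calcium dye were read kinetically on FDSS. Compound addition was followed by EC80 agonist 54-4 (4 uM final); inhibition was read over 110 s.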
TRPML1 agonist – activates the human TRPML1 channel; activation, % (no concentration beside the values); Q9GZU1; TRPML1-expressing cells, Ca2+ dye fluorescence, FDSS; 410,000 tested, 0.12% active; in the data active = activation above about 50%; also: 0% is about no effect
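Tet-induced TRPML1-DL cells, 1,500 per well, cultured overnight, were loaded with a no-wash Ca2+ dye for 45–90 min. Calcium fluorescence was recorded on the FDSS for 110 s after compound addition, before the EC80 agonist (4 uM 54-4) was added.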
TRHR agonist – agonists of human TRH receptor; P34981; TRHR cells, calcium flux fluo-8, FDSS agonist mode; activation, % at 2 µM; 360,000 tested, 0.18% active; in the data active = activation above about 30%; also: 0% is about no effect
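Steps: seed TRHR cells overnight; add fluo-8 no-wash Ca dye, RT 30 min–1.5 h; record 10 s baseline; pin-transfer compounds; monitor fluorescence 1 cycle/s for the agonist window. Calcium increases flag candidate agonists.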
The depositor's hits bear a star; ? = inconclusive; . = no result shown.

SMILES	TRHR PAM	GRP78 ERSR act	TRPML1 blocker	TRPML1 agonist	TRHR agonist
Cn1cc(Cl)c(-c2n[nH]c(=S)n2-c2ccc(F)cc2)n1	0	0%	-9	-1	0
CN(C)S(=O)(=O)c1ccc(N2CCCC2)c(C(=O)NCC(=O)Nc2ccc(F)c(F)c2)c1	-1	-4%	-22	0	0
CN(C)c1nc(N)nc(CSc2nnnn2-c2ccc(F)cc2)n1	38*	-1%	4	1	0
CN(C)c1ccc(/C=C/c2ccnc3cc(Cl)ccc23)cc1	.	-1%	.	105*	.
CCCCN(CCC(=O)O)c1ccc(/C=C/c2ccnc3ccccc23)cc1	.	-11%	.	99*	.
Cc1cc(C)c2c(c1)-c1c(ssc1=S)C(C)(C)N2C(=O)CN1C(=O)c2ccccc2C1=O	-4	-3%	?	67*	0
COc1cc(OC)c(OC)cc1CN1CCOc2ccc(CN3C[C@@H](C)O[C@@H](C)C3)cc2C1	.	-5%	.	.	.
CC(C)(CNC(=O)c1cnn(-c2nccc(-c3cc4ccccc4o3)n2)c1C1CC1)N1CCOCC1	.	1%	.	.	.
CCOC(=O)c1ccc(NC(=O)Cn2nc(C)c3ccccc3c2=O)cc1	30*	-1%	12	0	0
C[N+]1(C)CCN(C[C@@](O)(c2ccccc2)C2CCCCC2)CC1	.	-3%	.	.	.
COc1ccccc1NC(=O)C(C)Sc1nccn1C (configuration not stated)	3	0%	-9	0	0
O=C(O)c1ccc2c(c1)C(=O)N(N1C(=O)c3ccccc3C1=O)C2=O	31*	-2%	4	-1	2
C=CCN1C(=O)/C(=C/C=C2/N(CC)c3ccc(S(=O)(=O)N(C)C)cc3N2CC)SC1=S	9	-3%	-19	0	45*
CCOC(=O)C1CCCN(c2c(NCCCN(CC)c3cccc(C)c3)c(=O)c2=O)C1 (configuration not stated)	76*	?	13	-1	0
COc1ccc(-n2c(O)c(/C=N/NS(=O)(=O)c3cc(C)ccc3C)c3ccccc3c2=O)cc1OC	8	-5%	2	?	72*
O=C(c1ccc([N+](=O)[O-])cc1)N1CCC(n2nnc3cc(F)ccc32)CC1	40*	-2%	10	0	0
COc1ccc(N2CCN(C(c3ccccc3)c3nnnn3C(C)(C)C)CC2)cc1 (configuration not stated)	.	.	.	2	.
COc1ccccc1CNN	33*	7%	9	0	0
CCN(CC)c1ccc(/C=C2\C(=O)c3ccc(C(=O)O)cc3C2=O)cc1	24	2%	-16	78*	106*
CC1CCCCN1C(=O)c1ccc(Br)o1 (configuration not stated)	32*	-1%	-5	-1	0
COc1cc(=O)n2c(c1C(=O)N(C)Cc1nccs1)CCN(Cc1cc(C)cc(C)c1)CC2	.	-3%	.	.	.
Clc1ccc2nc3c4ccccc4cnn3c2c1	0	4%	-5	0	-1
O=S(=O)(c1ccc2c(c1)OCCO2)N1CCN(S(=O)(=O)c2ccccc2OC(F)(F)F)CC1	1	.	.	.	1
COc1ccc(C2N3CC4(C)CN2CC(C)(C3)C4O)cc1OC (configuration not stated)	31*	-2%	-1	0	0
COc1cc(/C=C2\C(=N)N3N=C(S(C)(=O)=O)SC3=NC2=O)ccc1OC(=O)c1cccs1	9	-2%	0	2	-1
SMILES	TRHR PAM	GRP78 ERSR act	TRPML1 blocker	TRPML1 agonist	TRHR agonist
CNc1nc(NCc2ccco2)c2ccccc2n1	.	6%	.	70*	.
O=C(c1cccc(F)c1)N1CCN(c2cccc(C(F)(F)F)c2)CC1	7	-4%	-2	7	1
COC(=O)[C@@H]1CCCN1C(=O)c1c(OC)cc(=O)n2c1CCN(Cc1ccc3cccnc3c1)CC2	.	-3%	.	.	.
COc1cc(/C=C(\C#N)C(=O)NCC2CCCO2)ccc1OCCC(C)C (configuration not stated)	-3	2%	-19	52*	0
N=c1oc2ccc(Br)cc2cc1C(=O)NCc1ccc(F)cc1	-13	-6%	11	0	1
Cc1c(C(=O)N2CCN(C(C)C)CC2)sc2ncnc(NCc3ccco3)c12	.	-4%	.	.	.
O=C(c1ccc2c(Cl)c3c(nc2c1)CCCC3)N1CCN(c2cccc(Cl)c2)CC1	33*	-1%	-9	0	0
COc1ccc(OC)c(-c2ccc(O)c(CN3CCc4c([nH]c5ccccc45)C3)c2)c1	.	-3%	.	.	.
COc1ccc2c(c1)CCc1cnc(-n3ncc(C(=O)N(C)CC4CCCN(C)C4)c3C)nc1-2 (configuration not stated)	.	-4%	.	.	.
O=C(O)Cn1c(SCCOc2ccccc2)nc2ccccc21	-3	-1%	-6	1	0
O=C(Nc1cc(C(=O)NC2CCOCC2)c2c(c1)ncn2C1CCCC1)c1ccccc1	.	-2%	.	.	.
Cc1ccc(NC(=O)CN2C(=O)c3ccccc3C2=O)cc1	40*	-5%	-17	-1	0
COc1cc(OC)c(-c2c3cc(O)c(=O)cc-3oc3cc(O)c(O)cc23)cc1OC	152*	9%	-10	112*	266*
N=C1/C(=C/c2coc3ccccc3c2=O)C(=O)N=C2SC(c3ccco3)=NN12	-2	-2%	-16	81*	6
COc1ccccc1CN(CC(=O)NCc1ccc2c(c1)OCO2)C(=O)c1csnn1	-8	-5%	8	0	0
Cc1cnc(SCc2ccccn2)nc1C1CCCN(Cc2ccsc2)C1 (configuration not stated)	.	-3%	.	.	.
O=C(NCC(c1ccco1)N1CCCCC1)c1ccc(S(=O)(=O)Nc2ccccc2)cc1 (configuration not stated)	11	-3%	-9	1	1
Cc1ccc(C2C(C#N)=C(N)Oc3n[nH]c(C)c32)cc1 (configuration not stated)	2	3%	-3	-1	0
CC1CC(C)(C)N(C(=O)CN2CCN(C)CC2)c2ccccc21 (configuration not stated)	0	-5%	24	1	0
CC1=CC(=O)C(C(C)C)=C/C1=N/OS(=O)(=O)c1ccccc1	-11	-14%	-5	50*	1
